# Measured values reported in PMC7819943, “Rice protein-binding microarrays: a tool to detect cis-acting elements near promoter regions in rice”.
# The full ranking holds about 35,000 sequences; the median of “fluorescence intensity (a.u.)” is about 10,000, and the highest 2% start at about 52,000. The sample holds the highest values, similar sequences and a random draw of the others, so the mix is not that of the screen.
# Biological target: T1, OsWOX13 (Oryza sativa, UniProt Q5QMM3 1-267)
# T1 sequence: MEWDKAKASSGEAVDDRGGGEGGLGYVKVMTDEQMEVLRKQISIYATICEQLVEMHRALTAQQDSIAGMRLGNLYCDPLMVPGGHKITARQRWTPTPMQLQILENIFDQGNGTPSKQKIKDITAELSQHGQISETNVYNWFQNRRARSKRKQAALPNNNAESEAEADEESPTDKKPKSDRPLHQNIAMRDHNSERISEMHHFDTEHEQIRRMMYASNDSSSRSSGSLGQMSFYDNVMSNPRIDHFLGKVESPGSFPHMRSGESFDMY
# Assay: protein-binding microarray (RPBM); PBS, 2% BSA, 51.3 ng/ul salmon testes DNA, 50 uM zinc acetate, 200 nM TF, 25 C, 1 h; high values mean tight binding
# Settings: protein: recombinant; tags: N-terminal polyhistidine and DsRed monomer fusion (pET32a); label: CyDye5-dUTP incorporated in the synthesized complementary strand; 3' TTTTT single-stranded linker to array surface; dsDNA, one strand shown
# Outline: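 The binding signal for each feature is its fluorescence intensity in arbitrary units. An Axon 4000B scanner was used to read a custom Agilent array that had been made double-stranded with Cy5-dUTP primer extension, blocked with 2% BSA, incubated at 25 °C for 1 h with 200 nM protein in PBS, 2% BSA, salmon testes DNA and 50 µM zinc acetate, and washed. The protein was an N-terminal polyhistidine–DsRed transcription factor fusion from E. coli BL21-CodonPlus, purified on Ni–NTA.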
row,Sequence,binding signal
1,CACTTGATTAATTTATCCTCTCCTCGCGTCGCTGTCGCGTCGGAGTCACCTAGTGCAG,52700 fluorescence intensity (a.u.)
2,ATATTGATGTTAATGAATCTAAATAGATATATATGTCTAGCGGAGTCACCTAGTGCAG,5520 fluorescence intensity (a.u.)
3,GTGCATCACCAATCAAAACAGGAGGTGTTTGGAACTCCGTCGGAGTCACCTAGTGCAG,3870 fluorescence intensity (a.u.)
4,TGTATGATTTATGTATAATTAGAGATATACAATCATATAACGGAGTCACCTAGTGCAG,16900 fluorescence intensity (a.u.)
5,GATATATGATTGACTCAAGTCTTATTGATAAACTTGGTCCCGGAGTCACCTAGTGCAG,57500 fluorescence intensity (a.u.)
6,ATGCAAAGTTGCAGGGATTGATTGGCTGTTTCGTTTGCTACGGAGTCACCTAGTGCAG,21800 fluorescence intensity (a.u.)
7,CACACTATTAATCATTTTGATTTTGGTATACTGCACTTTTCGGAGTCACCTAGTGCAG,6110 fluorescence intensity (a.u.)
8,TTAAAAGTTTGATTGAAATTGGAACGATGTGATGGAAAAGCGGAGTCACCTAGTGCAG,22400 fluorescence intensity (a.u.)
9,ATATGATAGAAAAGTTGTGTATGTATGAAATGTTTGATGTCGGAGTCACCTAGTGCAG,9060 fluorescence intensity (a.u.)
10,CAGTGTGATTTAAGAATTTTCAACTGTAAAAGAATAGGAGCGGAGTCACCTAGTGCAG,10000 fluorescence intensity (a.u.)
11,CTACTGATTGTATTGATTGGGTAGCTGGATTGAAGTTAATCGGAGTCACCTAGTGCAG,57000 fluorescence intensity (a.u.)
12,GAATCTATTAAGCCTAATTAATCCGTTATTATAGCAAATACGGAGTCACCTAGTGCAG,6470 fluorescence intensity (a.u.)
13,CTTTATAAATTGTGTCATCTACTCATGTGTGGTAGGTCAACGGAGTCACCTAGTGCAG,5450 fluorescence intensity (a.u.)
14,CATTAATTAAACTAACCCATCCATTGATTGATTATCAGTGCGGAGTCACCTAGTGCAG,63500 fluorescence intensity (a.u.)
15,CTTTATTGATTGAGAGGAACTATCTACCTCTGTAATGACACGGAGTCACCTAGTGCAG,39200 fluorescence intensity (a.u.)
16,TGATCTAATCAATGACAGCGACTTGGTTCCATGTTCTTCCCGGAGTCACCTAGTGCAG,12300 fluorescence intensity (a.u.)
17,ACTTGATTGAAATCGAAGCATCTGTTTTCGCGTGTTTGAGCGGAGTCACCTAGTGCAG,59900 fluorescence intensity (a.u.)
18,TAGCTAGATTGATAATGTACATATATGAATTTGTATGCGACGGAGTCACCTAGTGCAG,55500 fluorescence intensity (a.u.)
19,TGCCACTCAAGTACAATTATTCCCATTAATTCGCTCCATTCGGAGTCACCTAGTGCAG,5600 fluorescence intensity (a.u.)
20,GGGGACATAAATCCTGATGATTTCCTCAACTTTGATCTTGCGGAGTCACCTAGTGCAG,3630 fluorescence intensity (a.u.)
21,AAAATTGATATGTAATTATGACACACTTACGTCGGATATGCGGAGTCACCTAGTGCAG,64500 fluorescence intensity (a.u.)
22,GAGATCACATTAACTAATTGATTAACTAATTACTTCATCCCGGAGTCACCTAGTGCAG,29600 fluorescence intensity (a.u.)
23,ACAAATTGGTCACTGGCTGAATAGTTTCTACATCAGTTAACGGAGTCACCTAGTGCAG,6570 fluorescence intensity (a.u.)

row,Sequence,binding signal
1,GTTTGGATTGATTATTGGGACAGTGAAATTGACCATTTGACGGAGTCACCTAGTGCAG,39600 fluorescence intensity (a.u.)
2,TCGATTGACTGCATCTTTTCCTGAAAGTGAACATGCAGTGCGGAGTCACCTAGTGCAG,32500 fluorescence intensity (a.u.)
3,GATAATGGTAGTGATTGGTTGAGGCTTGAGAGTAGATGTACGGAGTCACCTAGTGCAG,30600 fluorescence intensity (a.u.)
4,AATAAATTGTATTAATAACAAATTAGTCTATTCTATTAAACGGAGTCACCTAGTGCAG,24100 fluorescence intensity (a.u.)
5,TTAATTGATTTGGAAATCCTCTAGTTATCTGGATTAGTTTCGGAGTCACCTAGTGCAG,37300 fluorescence intensity (a.u.)
6,AAAACCATCATCAATCAGCCGATCCTGATGTTGTCCCTGCCGGAGTCACCTAGTGCAG,25100 fluorescence intensity (a.u.)
7,ATTGACTTGACGACCGCCATGAATTCATCTCATCTCATCTCGGAGTCACCTAGTGCAG,5970 fluorescence intensity (a.u.)
8,CCTGATTTCTAAAGAAAGCCGTCCGGTTTTAACTGAGTCTCGGAGTCACCTAGTGCAG,10100 fluorescence intensity (a.u.)
9,CGTAGAAGGGATTGGGTGAAATTACATGGGCATATAGGGACGGAGTCACCTAGTGCAG,4240 fluorescence intensity (a.u.)
10,AATTGAAATAATTGGAAATTTTCATATTTATATATTAAACCGGAGTCACCTAGTGCAG,5800 fluorescence intensity (a.u.)
11,TTTTCTTGATTAATTAAATATAAATTTGCATTTCATTTCACGGAGTCACCTAGTGCAG,16900 fluorescence intensity (a.u.)
12,TTGTAATTAATTAACTGATTAATTAAACTGCATGAATTTTCGGAGTCACCTAGTGCAG,60100 fluorescence intensity (a.u.)
13,GTAATTGCGGCCCATTAACCTAAATGGGCCGATCGAGTGGCGGAGTCACCTAGTGCAG,4580 fluorescence intensity (a.u.)
14,ATCATAATTTGAAATTCAAATTCATACTGTTCAAACAAAGCGGAGTCACCTAGTGCAG,17600 fluorescence intensity (a.u.)
15,ATAGATGAAGAATAAATATGATTGGTAGAGAAGAGAGATGCGGAGTCACCTAGTGCAG,25600 fluorescence intensity (a.u.)
16,TGGAATTGATTATGATGCTGTTTCCTTCATGGGAGCTCTACGGAGTCACCTAGTGCAG,31900 fluorescence intensity (a.u.)
17,ACAAAACCATTTGTGATTTTCTTTGAGTGCCCAGTTTTGTCGGAGTCACCTAGTGCAG,3210 fluorescence intensity (a.u.)
18,GTTAGATTAGATTGGTACCTCATGTTACCTCGTACCTCATCGGAGTCACCTAGTGCAG,55700 fluorescence intensity (a.u.)
19,TGGTTATTATATTGATTATAGATAATTTGAAGTTAGTAGTCGGAGTCACCTAGTGCAG,31500 fluorescence intensity (a.u.)
20,TCTTAATAATTATTTCTTAATTAATTCTGTGCTAATTGTGCGGAGTCACCTAGTGCAG,54300 fluorescence intensity (a.u.)
21,ATTTGATCCAAATTATATGGTTATTAATCAAATCCCATAGCGGAGTCACCTAGTGCAG,10200 fluorescence intensity (a.u.)
22,ACACTAACAAATCAATTTTCTCTACCCACCACTCCTGAATCGGAGTCACCTAGTGCAG,8890 fluorescence intensity (a.u.)
